In PubChem BioAssay (NCI):
About 83,000 compounds went through this panel and 20% of them were active in at least one assay; those are over-represented in the sample as a whole.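 The test compound was applied at a single concentration to cells in 96-well plates for 48 hours, and percent growth was recorded.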 Values without a mark were called inactive. Activity calls are given as the source filed them. Rule for the calls: active = growth percent below 10; inactive = the rest.

Columns and labels:
Assay in all cases: NCI-60 one-dose screen, 48 h (100 = growth as untreated, 0 = no growth, -100 = all killed)
Details in all cases: 10 µM unless noted
SK-MEL-2 melanoma = tested on: SK-MEL-2 melanoma
EKVX NSCLC = tested on: EKVX NSCLC
SN12C renal = tested on: SN12C renal
UO-31 renal = tested on: UO-31 renal
TK-10 renal = tested on: TK-10 renal
ACHN renal = tested on: ACHN renal
CAKI-1 renal = tested on: CAKI-1 renal
CCRF-CEM leukemia = tested on: CCRF-CEM leukemia
MOLT-4 leukemia = tested on: MOLT-4 leukemia

| Compound | growth (SK-MEL-2 melanoma) | growth (EKVX NSCLC) | growth (SN12C renal) | growth (UO-31 renal) | growth (TK-10 renal) | growth (ACHN renal) | growth (CAKI-1 renal) | growth (CCRF-CEM leukemia) | growth (MOLT-4 leukemia) |
| --- | --- | --- | --- | --- | --- | --- | --- | --- | --- |
| Clc1nc(Nc2ccccc2)nc(Nc2ccccc2)n1 | 106% | 106% | 95.9% | -80.6% (active) | 122% | 98.9% | 86.5% | 91.7% | 86.3% |
| CC(=O)N1c2ccccc2NC2=C(C(=O)N(C)C2(C)C)C1C (stereo not drawn) | 8.92% (active) | 61.5% | 40.7% | 82% | 87.1% | 97% | 71.9% | 20.7% | 33.3% |
| COc1ccccc1N1CCN(C(=O)c2ccc3nc(NC(=O)c4ccc(NCCc5ccccc5)c([N+](=O)[O-])c4)sc3c2)CC1 | 93.4% | 89% | 77.2% | 60.1% | 110% | 90.6% | 73.4% | 77.6% | 95.4% |
| O=c1[nH]nc(-c2ccc(Cl)cc2)cc1Cc1cccc([N+](=O)[O-])c1 | 174% | 39.8% | 89.1% | 71.7% | 147% | 98.3% | 80.8% | -7.68% (active) | 5.84% (active) |
| CC(=O)[C@@H]1CC[C@]2(C(N)=O)CC[C@]3(C)[C@H](CC[C@@H]4[C@@]5(C)CCC(=O)C(C)(C)[C@@H]5CC[C@]43C)[C@@H]12 | 100% | 90.1% | 102% | 98.7% | 107% | 97.1% | 89.6% | 99% | 92.5% |
| C#CC(=O)Nc1cccc2c1cc(C)n2-c1nc2c(c(NCc3ccccc3)n1)CCCC2 | -74.5% (active) | -39.3% (active) | -66.2% (active) | -76% (active) | -98.1% (active) | -73.6% (active) | -43.2% (active) | -26.5% (active) | -33.4% (active) |
| C#CC(=O)Nc1cccc(Nc2nc3c(c(NCc4ccccc4)n2)CCCC3)c1 | -69.1% (active) | -62.3% (active) | -30.7% (active) | -91.6% (active) | -97.2% (active) | -93.5% (active) | -85.4% (active) | -8.54% (active) | -24.9% (active) |
| O=S(=O)(NCCCNc1nccc(-c2c(-c3cccc(O)c3)nc3occn23)n1)c1ccc(F)cc1 | 50.6% | 101% | 74.9% | 92.1% | 116% | 79.1% | 72.2% | 89% | 70% |
| COc1cccc(-c2nc3occn3c2-c2ccnc(NCCCNS(=O)(=O)c3cccc(F)c3)n2)c1 | 90.2% | 79.8% | 87.7% | 69.8% | 131% | 84.5% | 78.2% | 81.3% | 67.7% |
| CC(=O)O[C@]1(C(C)=O)CC[C@H]2[C@@H]3C=C(Cl)C4=CC(=O)CC[C@]4(C)[C@H]3CC[C@@]21C | 98.6% | 107% | 97.7% | 93.8% | 113% | 108% | 94.6% | 95.3% | 84.9% |
| O=S(=O)(c1cccc(NC2=Nc3cccc4cccc2c34)c1)N1CCCC1 | 75.2% | 62% | 72.2% | 67.5% | 90.5% | 66.9% | 78% | 41.7% | 57% |
| CCCCCCN(C)Cc1ccc(OCCOc2ccc(CN(C)CCCCCC)cc2)cc1 | -40.8% (active) | 55.3% | 40.1% | -5.75% (active) | 31.6% | 35.1% | 27.2% | 13.3% | -4.95% (active) |
| COc1ccc(C(=O)c2cc(C)c(OC)c(C)c2)c(OC)c1O | 26.8% | 59.2% | 28.8% | 36.6% | 58.5% | 22.5% | 39.5% | 16.3% | 23.4% |
| O=C(Nc1ccc2cc3ccc(NC(=O)N4CCCCCC4)cc3nc2c1)N1CCCCCC1 | -69% (active) | -41% (active) | -57.6% (active) | -85.4% (active) | -62.3% (active) | -93.6% (active) | -64.7% (active) | 8.09% (active) | -21.2% (active) |
| FC(F)(F)c1cccc(Nc2ccccc2)c1 | 88.7% | 101% | 101% | 97.6% | 94% | 99.6% | 97.5% | 109% | 89.9% |
| Cc1c2c(cc[n+]1Cc1ccccc1)c1ccc(OCc3ccccc3)cc1n2Cc1ccccc1 | -36% (active) | -28.8% (active) | -86.6% (active) | -18.2% (active) | 11.8% | 8.54% (active) | -5.76% (active) | -16.2% (active) | -51% (active) |
| COc1ccc(C2CC(c3cccc(Nc4ccncc4)c3)=NN2c2cc(Cl)cc(Cl)c2)cc1 (stereo not drawn) | 91.1% | 81.9% | 70.8% | 53.7% | 63.2% | 51.7% | 33.3% | 7.35% (active) | -2.82% (active) |
| COc1ccc(/C(=C\c2ccccc2)C(=O)O)cc1OC | 98.3% | 101% | 98.4% | 88.9% | 104% | 94.8% | 97.4% | 117% | 108% |
| C=C1C(=O)O[C@H]2[C@H]1CC/C(COC(=O)NCCc1c[nH]c3ccc(Cl)cc13)=C\CC[C@@]1(C)O[C@@H]21 | -3.3% (active) | -85.8% (active) | -70.1% (active) | -99.7% (active) | -97.2% (active) | -100% (active) | -100% (active) | -18.3% (active) | -6.88% (active) |

| Compound | growth (SK-MEL-2 melanoma) | growth (EKVX NSCLC) | growth (SN12C renal) | growth (UO-31 renal) | growth (TK-10 renal) | growth (ACHN renal) | growth (CAKI-1 renal) | growth (CCRF-CEM leukemia) | growth (MOLT-4 leukemia) |
| --- | --- | --- | --- | --- | --- | --- | --- | --- | --- |
| O=C(CCN1CCCC1)Nc1ccc2c(NCc3ccc(F)cc3)c3ccccc3nc2c1 | -5.55% (active) | 14.6% | -2.56% (active) | 1.44% (active) | -3.79% (active) | 5.75% (active) | 3.81% (active) | -15.2% (active) | -19.8% (active) |
| COc1cc2c(cc1[N+](=O)[O-])-c1ccc([N+](=O)[O-])cc1/C2=N\O | 92.6% | 76.7% | 91.1% | 67.6% | 78.9% | 72.5% | 83.4% | 78.2% | 83.3% |
| Cn1c(COC(=O)N2CCCCC2)nc2c(N3CCOCC3)nc(-c3ccccc3)nc21 | -79.6% (active) | -59.4% (active) | -86.1% (active) | -99.3% (active) | -86.2% (active) | -100% (active) | -88% (active) | -6.4% (active) | -5.2% (active) |
| C=C1C(=O)O[C@H]2[C@H]1CC/C(CNC(=O)/C=C/c1ccccc1F)=C\CC[C@@]1(C)O[C@@H]21 | 54.7% | -18.9% (active) | 8.82% (active) | -95.9% (active) | -29% (active) | -65.6% (active) | -84.4% (active) | -0.259% (active) | -12% (active) |
| N#Cc1ccc(-c2ccc3c(c2)NC(=O)/C3=C\c2ccc[nH]2)cc1 | 89.3% | 26.5% | 95.8% | 72% | 54.4% | 101% | 82.4% | 103% | 109% |
| COc1ccccc1C(C[N+](=O)[O-])c1c(-c2ccccc2)[nH]c2cc(C)ccc12 (stereo not drawn) | 62.8% | 71.7% | 77.9% | 57.2% | 118% | 73.4% | 38.1% | 54.4% | 53% |
| COc1ccc(/C=C\c2nc3ccccc3s2)cc1OP(=O)(O)O | 22.2% | 76.8% | 55.4% | 51.5% | 90.3% | 56.9% | 38.5% | 16.8% | 26.3% |
| CCCCCN1C=C/C(=C\C(=O)N(C)c2ccc(Br)cc2)c2ccccc21 | 109% | 84.8% | 97.6% | 77.6% | 102% | 113% | 86.7% | 97.9% | 85% |
| FCc1nc2nc(Cl)c(Cl)nc2[nH]1 | 107% | 103% | 109% | 94.5% | 92.7% | 99.5% | 91.6% | 104% | 97.8% |
| COC(=O)C1NC(=S)N(c2ccc(Cl)cc2)C1/C=C/c1ccccc1 (stereo not drawn) | 102% | 92.4% | 99.3% | 86.8% | 105% | 96.3% | 91.3% | 100% | 103% |
| Nc1c(C(=O)Nc2cccc3ccncc23)sc2nc3c(cc12)C(=O)CCC3 | 25.1% | 62.1% | 54.5% | 57.7% | 68.2% | 51.2% | 37.7% | 21.5% | 85.2% |
| C(=C\c1n(Cc2ccc3ccccc3c2)c(-c2ccccc2)c(-c2ccccc2)[n+]1Cc1ccc2ccccc2c1)/c1ccccc1 | -68.7% (active) | -77.5% (active) | -91% (active) | -99.1% (active) | -81.8% (active) | -94.9% (active) | -100% (active) | -17.8% (active) | -43.5% (active) |
| O=S(=O)(NCCNc1nccc(-c2c(-c3cccc(F)c3)nc3occn23)n1)c1cccc2ccccc12 | 58.3% | 48.5% | 47.6% | 15.9% | 47.1% | 40.5% | 25% | 43.8% | 26.3% |
| Cc1cc(Nc2cccc(C(F)(F)F)c2)n2c(nc3ccccc32)c1C#N | 28.7% | 31.5% | 25.4% | 28.3% | 58.3% | 46.9% | 38.7% | 55.8% | 56.6% |
| COC(=O)C(c1ccccc1)C(CC(=O)c1ccccc1)c1ccccc1 (stereo not drawn) | 85.5% | 58.3% | 102% | 75% | 92.4% | 86.6% | 74.8% | 84.7% | 71% |
| N#Cc1c(NC(=O)c2cccc(Br)c2)sc2c1CCCC2 | 91.9% | 92.3% | 83.9% | 82.3% | 79.2% | 75.6% | 73% | 63.5% | 52.3% |
| COc1cccc(CNCCN2C(=O)c3ccc4c5c(ccc(c35)C2=O)C(=O)N(CCNCc2cccc(OC)c2)C4=O)c1 | 90.4% | 121% | 85.7% | 60.5% | 99.6% | 76.4% | 95.5% | -0.889% (active) | 90.4% |
| O=C(Nc1cccc(C2=NCCN2)c1)c1ccc(OCCCOc2ccc(C(=O)Nc3cccc(C4=NCCN4)c3)cc2)cc1 | -47.3% (active) | 69.4% | 23.6% | 85.7% | 81.5% | 75.3% | 65.1% | 33.5% | 25.4% |
